From PubChem
SMN2 splice enh: qHTS Assay for Enhancers of SMN2 Splice Variant Expression | 210,000 tested, 2.8% active | HEK293 SMN2-luciferase splicing reporter, luminescence, 30-36 h | Potency, µM (titrated, usually from 46.1 µM), inactives show at the highest dose activity change, positive = activation, actives largely listed as activators | AID 1458, 2008; note: % of control where 0% means no effect; nearly all actives have a fitted effect of over 55% in size
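HEK293 cells carry an SMN2 minigene-luciferase reporter in which exon 7 inclusion puts luciferase in frame. Cells were seeded at 2000 cells/well, attached for 10-12 hours, then exposed to compounds for 30-36 hours at 37C before ONE-Glo luminescence.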
ELG1 genotox: qHTS screen for small molecules that induce genotoxicity in human embryonic kidney (HEK293T) cells expressing luciferase-tagged ELG1 | Potency, µM (titrated, usually from 46 µM), for the others: at the highest dose activity change, positive = activation, hits mostly activators | HEK293T ELG1-luciferase reporter, luminescence, 16 h | 330,000 tested, 1.3% active; note: % of control where 0% means no effect; nearly all actives have a fitted effect of over 60% in size
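Screening used a luciferase reporter fused to human ELG1 in HEK293T cells. Luminescence was read on a CCD plate imager after 16 hr exposure and 30 min ONE-Glo incubation.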
ELG1 DNA repair: qHTS screen for small molecules that inhibit ELG1-dependent DNA repair in human embryonic kidney (HEK293T) cells expressing luciferase-tagged ELG1; HEK293T ELG1-luciferase reporter, luminescence, 16 h; DNA damage induced by 5-fluorouridine; Potency, µM (top dose mostly 46.1 µM), without a hit: at the highest dose activity change, negative = inhibition, usual class: inhibitors; 330,000 tested, 2.3% active; AID 504467, 2011; note: % is set by controls: 0 for no effect and ±100 for the full control effect; nearly all actives have a fitted effect of over 55% in size
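Reporter activity after DNA damage by 5-fluorouridine is monitored. Compound-treated cells incubate 16 hr at 37 °C, then ONE-Glo is added for 30 min before luminescence reading.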
FLuc counter: qHTS profiling assay for firefly luciferase inhibitor/activator using purifed enzyme and Km concentrations of substrates (counterscreen for miR-21 project); purified FLuc, Km substrates, luminescence inhibition; 360,000 tested, 6.9% active; Luciferin 4-monooxygenase (Photinus pyralis), P08659; Potency, µM (highest dose often 57.5 µM), inactives show at the top dose activity change, negative = inhibition, hits mostly inhibitors;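 note: plate controls were vehicle for no effect and reference inhibitor for full effect; nearly all actives have a fitted effect of over 55% in size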
Target sequence (P08659 whole entry, looked up): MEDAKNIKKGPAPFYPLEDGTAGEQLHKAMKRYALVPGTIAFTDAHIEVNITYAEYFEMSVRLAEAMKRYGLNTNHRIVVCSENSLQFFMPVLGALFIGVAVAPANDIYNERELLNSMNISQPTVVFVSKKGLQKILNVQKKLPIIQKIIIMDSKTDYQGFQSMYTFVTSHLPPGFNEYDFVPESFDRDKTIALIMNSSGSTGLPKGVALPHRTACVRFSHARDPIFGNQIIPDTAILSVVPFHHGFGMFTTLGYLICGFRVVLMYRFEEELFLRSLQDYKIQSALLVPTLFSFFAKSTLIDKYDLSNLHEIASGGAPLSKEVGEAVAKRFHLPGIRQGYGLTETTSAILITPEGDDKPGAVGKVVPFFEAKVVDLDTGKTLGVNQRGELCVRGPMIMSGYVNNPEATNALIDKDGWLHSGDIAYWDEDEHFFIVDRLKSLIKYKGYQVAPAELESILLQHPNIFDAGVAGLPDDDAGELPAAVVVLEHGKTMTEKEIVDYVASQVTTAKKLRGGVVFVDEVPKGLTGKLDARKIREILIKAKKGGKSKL
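Purified P. pyralis luciferase (10nM final) with 10uM D-luciferin and 10uM ATP (Km levels) in 50mM Tris acetate pH 7.5, 10mM Mg acetate, 0.01% Tween-20, 0.05% BSA; qHTS 6-point titration, ~60 µM downward; luminescence read.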
Rab9 promoter act: qHTS Assay for Rab9 Promoter Activators; Huh7 Rab9 promoter-luciferase reporter, luminescence, 24 h; Potency, µM (titrated, usually from 9.22 µM), without a hit: top-dose activation, negative = inhibition, most hits filed as activators; 320,000 tested, 2.8% active; note: % of control where 0% means no effect; nearly all actives have a fitted effect of over 60% in size
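Huh7 cells stably carrying Rab9 promoter–luciferase reporter, plated 1500 cells/well, compound added after 2 h and incubated 24 h at 37 °C; luciferase luminescence then read after 10 min with detection reagent.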
NPC1 promoter act: qHTS Assay for NPC1 Promoter Activators; Huh7 NPC1 promoter luciferase reporter, 24 h; Potency, µM (doses to about 9.22 µM), for inactives: at the highest dose activation, actives largely listed as activators; 320,000 tested, 2.4% active; note: % of control where 0% means no effect; nearly all actives have a fitted effect of over 60% in size
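Huh7 cells stably carrying NPC1 promoter–luciferase, plated in Opti-MEM with 10% FBS for 2 h, were exposed to compound in DMSO for 24 h at 37 °C; luciferase reagent was added for 10 min and luminescence read.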
* hit, by the source's call; ? = inconclusive; . = no result shown. Rows were chosen to be rich in hits. Some 9.2% of all compounds tested hit in one or more screens of this group. Calls come from the whole dose curve; as a rule, active = well fitted curve in the direction sought with a large enough effect; inconclusive = small, poorly fitted or top-dose-only effect, or another doubt; inactive = no such curve, though single readings can be large; an effect the other way counts as inactive or inconclusive. Potency is the fitted concentration of half-maximal effect.

SMILES	SMN2 splice enh	ELG1 genotox	ELG1 DNA repair	FLuc counter	Rab9 promoter act	NPC1 promoter act
CCOc1ccc(CCNC(=O)CCn2c(=O)c3cccn3c3ccc(F)cc32)cc1	.	.	.	-3%	.	.
CCN(CC(=O)Nc1ccc(Br)cc1F)CC(=O)NC1CCS(=O)(=O)C1 (configuration not stated)	.	3%	7%	.	1%	1%
COc1ccc(CNC(=O)CCC(=O)Nc2nnc(C(F)(F)F)s2)cc1	.	-5%	1%	6%	12%	4%
Cc1ccc(SCC(=O)Nc2ccc(F)cc2[N+](=O)[O-])cc1C	3%	-2%	1%	-3%	-3%	-4%
O=C(c1cccs1)N(Cc1cc2ccccc2[nH]c1=O)c1ccccc1	-45%	-5%	-3%	2%	-1%	-5%
Cc1nn(-c2ccccc2)c(C)c1/C=N/NC(=O)CSc1nnc(SCc2ccccc2Cl)s1	?	1%	?	6.7µM*	26%	?
Cc1ccc(Cn2c(=O)n(Cc3ccc(Cl)cc3)c(=O)c3cccnc32)cc1	-2%	.	.	-10%	.	.
COc1cc(CNC(=O)c2nc(Cn3nc(C)c(Br)c3C)no2)cc(OC)c1	3%	-11%	-1%	-6%	-7%	-4%
O=C(Nc1nc2ccccc2[nH]1)c1ccc(OC(F)F)cc1	.	1.5µM*	?	0.54µM*	0.28µM*	0.13µM*
O=C(O)c1ccc(N/N=C/c2c(F)cccc2Cl)cc1	.	0.29µM*	?	0.3µM*	1.3µM*	?
COc1cc(NC(=O)c2ccc([N+](=O)[O-])o2)ccc1NC(=O)c1cccs1	-28%	0%	14%	-5%	-28%	-28%
CCOc1ccc(Nc2nc3ccccc3n3nnnc23)cc1	14%	?	?	?	4.5µM*	27%
CCN(CC)S(=O)(=O)c1ccc(C(=O)N2CCN(c3ncccn3)CC2)cc1	.	2%	?	2%	6%	2%
Cc1cccc(OCC(=O)N2CCC(c3ccccc3)C2)c1 (configuration not stated)	16µM*	21µM*	?	13µM*	2.8µM*	3.2µM*
Cc1cc(C)c2[nH]c(=O)c(CN(CC3CCCO3)C(=S)Nc3ccccc3)cc2c1 (configuration not stated)	-2%	7%	-16%	-1%	-1%	-7%
O=C(N/N=C/c1ccccn1)c1ccc([N+](=O)[O-])cc1Cl	.	2%	?	19µM*	2%	-5%
COC(=O)c1ccc2c(=O)[nH]c(COC(=O)c3[nH]c(C)c(C(C)=O)c3C)nc2c1	.	-5%	5.8µM*	.	.	.
Cc1ccc(C(=O)CSc2nnc(CNc3ccc(F)cc3)o2)cc1	-23%	2%	?	-2%	1%	-5%
CCOC(=O)c1nc2ccccc2s1	-17%	?	?	13µM*	15%	9%
COc1ccc(C(=O)CSc2cc(C)nc(SCC(=O)c3ccc(C)cc3)n2)cc1	-84%	0%	5.2µM*	2%	0%	-20%
Cc1[nH]c2ccccc2c(=O)c1C(=O)/C=C/c1ccccc1	.	-13%	8.2µM*	-12%	-41%	-39%
Nc1ccc2nc(SCc3ccccc3F)sc2c1	.	?	?	1.7µM*	?	26%
CN1CCN(C(=O)/C=C/c2cn(-c3ccccc3)nc2-c2ccc3c(c2)OCCO3)CC1	3%	-8%	10µM*	-15%	1%	-11%
COc1ccc(-n2nc(C(=O)NCC(=O)N3CCCCC3)c3ccccc3c2=O)c(OC)c1	.	?	?	3.8µM*	?	23%
COc1ccc(C(=O)Nc2ccc(OC)c(OC)c2)cc1	11µM*	?	?	12µM*	?	?
SMILES	SMN2 splice enh	ELG1 genotox	ELG1 DNA repair	FLuc counter	Rab9 promoter act	NPC1 promoter act
Cc1ccc(N(CC(=O)Nc2ccccc2C(=O)NCc2ccco2)S(=O)(=O)c2ccccc2)cc1C	15%	-11%	?	3%	5%	0%
CC(C)c1ccc2oc(-c3ccc(NC(=O)c4cc5ccccc5o4)cc3)nc2c1	-23%	.	.	-2%	.	.
COc1ccc(Cc2c(O)nc(SCC(=O)NC(C)(C)C)[nH]c2=O)cc1	.	0%	19%	1%	-2%	0%
Cc1oc(C(=O)O)cc1COc1ccc2c3c(c(=O)oc2c1C)CCC3	?	?	?	27µM*	?	19%
C=CCn1cccc(C(=O)Nc2ccc(OC)c(OC)c2)c1=O	-17%	9%	-3%	?	3%	12%
O=C(Cc1ccccc1)Nc1ccc(NC(=O)c2ccco2)cc1	.	?	2%	?	24%	27%
O=C1C(=O)c2ccccc2C([O-])=C1[n+]1ccccc1	.	-23%	18µM*	-1%	-46%	-40%
CCc1c(C)nc2cc(-c3ccc(OC)c(OC)c3)nn2c1NCC1CC1	0%	-20%	15µM*	?	10%	13%
Nc1ncnc2nc(Cl)[nH]c12	2%	.	.	.	.	.
CCn1c(=O)c2sccc2n2c(CCCC(=O)N3CCN(c4cc(Cl)ccc4C)CC3)nnc12	.	.	.	4%	.	.
O=C(NCc1cccs1)c1ccc(CSc2nc3cccnc3n2Cc2ccccc2F)cc1	.	.	.	-17%	.	.
COc1ccccc1NS(=O)(=O)c1ccc2oc(SC(C)C(=O)N3CCNC3=O)nc2c1 (configuration not stated)	.	-8%	26µM*	.	-7%	-5%
COc1ccc(N(Cc2ccccc2)C(=O)c2ccccc2[N+](=O)[O-])cc1	10%	-11%	?	0%	-1%	-1%
COc1cc(NC(=O)c2cc3cc4cc(OC)ccc4nc3o2)cc(OC)c1	.	.	.	3%	.	.
COc1ccccc1/C=N/NC(=O)c1cc2c(ccc3ccccc32)o1	.	-5%	-7%	19µM*	3%	1%
COC(=O)N/N=C/c1cn(CCCOc2ccccc2)c2ccccc12	-23%	-5%	16µM*	-20%	?	?
Cc1cc(NCCCn2ccnc2)n2ncc(-c3ccccc3)c2n1	-38%	0.29µM*	?	0.34µM*	0.11µM*	0.4µM*
CC1(C)CC(=O)C=C(C(=O)N2CCCC(C(=O)c3cccc(Cl)c3)C2)O1 (configuration not stated)	.	-4%	-5%	-3%	1%	-4%
CCCCNC(=O)C1CCC(Cn2c(=O)c3sccc3n(Cc3ccccc3)c2=O)CC1 (configuration not stated)	.	.	.	1%	.	.
Cc1noc(C)c1COc1ccc(C(=O)Nc2ccccc2)cc1	-23%	0%	-13%	2%	-1%	7%
Cc1cccc(OCC(=O)Nc2ccc3c(c2)OCCO3)c1	10%	6.5µM*	?	6µM*	3.2µM*	?
O=C(NCCc1c[nH]c2ccccc12)OCCSS(=O)(=O)O	-3%	-4%	-14%	?	2%	-1%
Cn1nc(C(C)(C)C)cc1C(=O)NCc1cc(F)cc2c1OCOC2	.	-12%	2.6µM*	-1%	-30%	-22%
